# Compound activity from PubChem BioAssay.
# Prx2 Sm inh = Schistosoma Mansoni Peroxiredoxins (Prx2); Schistosoma mansoni peroxiredoxin 2 (Prx2); S. mansoni Prx2 activity coupled to TGR/GSH (TGR is thioredoxin glutathione reductase), NADPH fluorescence loss, qHTS; Potency, µM; actives 0.07% (n = 65,000); AID 448, 2006
#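 Prx2 activity was followed as the loss of NADPH fluorescence (ex 365/em 450 nm), read every 30 sec for 8 min after H2O2 start. The enzyme mix (50 nM Prx2, 25 nM TGR, GSH, NADPH; pH 7.4 phosphate buffer) was incubated with compound for 15 min at room temperature first.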
# AmpC det inh = Promiscuous and Specific Inhibitors of AmpC Beta-Lactamase (assay with detergent); P00811; purified AmpC, nitrocefin hydrolysis with detergent; Potency, µM (titrated, usually from 28.7 µM), without a hit: at the highest dose activity change, negative = inhibition; actives 0.09% (n = 71,000); AID 584, 2007; active = well fitted curve in the direction sought with a large enough effect; inconclusive = small, poorly fitted or top-dose-only effect; note: % is set by controls: 0 for no effect and ±100 for the full control effect
# Target sequence (P00811 whole entry, looked up): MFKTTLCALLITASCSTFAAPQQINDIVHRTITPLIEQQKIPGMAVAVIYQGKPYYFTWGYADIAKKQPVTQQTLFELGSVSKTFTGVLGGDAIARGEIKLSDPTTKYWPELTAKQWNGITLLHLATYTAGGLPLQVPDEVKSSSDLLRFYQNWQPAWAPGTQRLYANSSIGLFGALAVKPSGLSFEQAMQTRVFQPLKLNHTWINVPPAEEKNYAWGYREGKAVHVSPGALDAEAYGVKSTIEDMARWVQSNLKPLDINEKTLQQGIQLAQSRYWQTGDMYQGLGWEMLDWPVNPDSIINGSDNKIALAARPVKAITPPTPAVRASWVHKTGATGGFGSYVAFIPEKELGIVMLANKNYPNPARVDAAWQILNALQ
#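 E. coli AmpC (5.3 nM) in 20 mM phosphate pH 7.0 with 0.01% Triton X-100, preincubated 15 min RT with compound; nitrocefin (2 uL of 800 uM stock) hydrolysis followed by 480 nm absorbance every 20 s over 4 min.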
# Anthrax LT inh = qHTS Assay for Anthrax Lethal Toxin Internalization. Cells, anthrax lethal toxin internalization, FRET ratio (460/530). Potency, µM (highest dose often 40 µM), for the others: top-dose activity change, negative = inhibition, most hits filed as inhibitors. actives 0.67% (n = 70,000); note: % is set by controls: 0 for no effect and ±100 for the full control effect; nearly all actives have a fitted effect of over 50% in size
# AmpC inh no det = Promiscuous and Specific Inhibitors of AmpC Beta-Lactamase (assay without detergent); P00811; AmpC nitrocefin hydrolysis, absorbance 480 nm, no detergent; Potency, µM (highest dose often 28.7 µM), inactives show top-dose activity change, negative = inhibition; actives 1.8% (n = 71,000); AID 585, 2007; note: % of control where 0% means no effect
#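 Enzyme, pH 7.0 phosphate. Compound titrations were pre-incubated with AmpC for 15 min at room temperature before nitrocefin (stock 800 uM) addition; product formation was recorded at 480 nm every 20 s for 4 min.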
# * hit, by the source's call; ? = inconclusive; / = no result shown; + = active, no number; [ ] = another dose, or the depositor's remark. Most compounds without a hit are left out; they make up all but 2.6% or so of the library. Unless noted, calls come from the whole dose curve. Potency is the fitted concentration of half-maximal effect.
SMILES,Prx2 Sm inh,AmpC det inh,Anthrax LT inh,AmpC inh no det
CCCCOC(=O)NS(=O)(=O)c1sc(CC(C)C)cc1-c1ccc(Cn2c(CC)nc3c(C)cc(C)nc32)cc1,>57,-5.2%,?,116.6%
COc1ccc2c3c1O[C@@H]1C(=O)CC[C@@]4(O)[C@@H](C2)N(CC2CC2)CC[C@]314,>57,0.5%,-2.7%,11.6%
Cc1cc(Cc2c(C)c(C)c(Cc3cc(C)cc(C(C)(C)C)c3O)c(C)c2C)c(O)c(C(C)(C)C)c1,>57,-1.2%[5.75 µM],-5.6%[8 µM],-6.9%[5.75 µM]
CN1CCN(c2ncnc3ccc(-c4ccccc4C#N)cc23)CC1,>57,4.6%,?,44.8%
CC(=O)Nc1ccc(S(=O)(=O)Nc2cccc(-c3nc4cc(C)ccc4o3)c2)cc1,>57,-4.1%,12.6µM*,38.5%
O=C(Nc1cccc(S(=O)(=O)C(F)F)c1)c1ccc(Cl)c(S(=O)(=O)N2CCOCC2)c1,>57,2.4%,10µM*,-7.1%
O=C(O)CCCC[C@@H]1SC[C@H]2NC(=O)N[C@H]12,>57,-0.9%,?,11.1%
CCCSc1nc(C)cc(=O)[nH]1,>57,-2.8%,-15.1%,-13.5%
COc1ccc(C2CC(c3cccc(C)c3)n3ncnc3N2)cc1 (centres undefined),>57,15.0%,-2.4%,3.98µM*[single pt active]
Cc1sc(NC(=O)c2ccco2)nc1-c1ccc2c(c1)CC(C)N2C(=O)C1CC1 (centres undefined),>57,-3.7%,10µM*,78.5%
CC#CCOC(=O)c1c(C)nc2sc3c(c2c1N)CC[C@@H](O)C3,>57,1.1%,-15.2%,9.0%
Cn1cccc1C(=O)NC(=O)COC(=O)c1ccccc1Sc1ccccc1C#N,>57,-0.3%,?,3.98µM*
CCN1CCN(Cc2ccc(NC(=O)Nc3ccccc3OC)cc2)CC1,>57,19.4%,?,3.98µM*[single pt active]
CN(C)c1oc(-c2ccccc2Cl)nc1C#N,/,-5.6%,1.4%,0.9%
CCCCCc1nnc(NC(=O)Cc2cccs2)s1,>57,-5.5%,14.3%,12.6µM*
O=C1CC(c2ccc(S(=O)(=O)NCc3ccncc3)cc2)CN1 (centres undefined),>57,14.2%,-2.9%,3.98µM*[single pt active]
COc1ccc(N2CSC3=C(C#N)C(c4cccc(OC)c4OC)CC(=O)N3C2)cc1 (centres undefined),>57,10.4%,-11.7%,3.98µM*[single pt active]
COC(=O)[C@@H]1C[C@H]1[C@@H](NS(=O)(=O)c1ccc(-c2ccccc2)cc1)c1ccccc1,>57,-1.5%,?,-12.1%
FC(F)(F)c1ccccc1-c1ccc2ncnc(NCCN3CCOCC3)c2c1,>57,4.8%,-3.7%,134.6%
CCOC(=O)N1CCN(c2c(NC3CCN(Cc4ccccc4)CC3)c(=O)c2=O)CC1,>57,9.7%,-9.2%,3.98µM*[single pt active]
CN1CCN(c2ncc3nc(-c4ccc(Cl)cc4)c(=O)n(CCC#N)c3n2)CC1,>57,0.3%,?,111.9%
CCn1c2ccccc2c2nnc(SCc3ccccc3)nc21,>57,12.4%,?,3.98µM*[single pt active]
CCN(CC)CCO[C@H]1CC[C@@]2(C)C(=CC[C@@H]3[C@H]2CC[C@]2(C)C(=O)CC[C@H]32)C1,>57,-2.0%,25.1µM*,43.8%
Cc1ccc(S(=O)(=O)Cc2ccc(C(=O)N3CCCC3)o2)cc1,>57,11.8%,-5.1%,3.98µM*[single pt active]
Cn1cccc1Cc1nnc(SCC(=O)N2CCOCC2)n1-c1ccc(F)cc1,>57,14.4%,0.3%,3.98µM*[single pt active]
SMILES,Prx2 Sm inh,AmpC det inh,Anthrax LT inh,AmpC inh no det
COC(=O)C(C)Sc1nnc(Cc2cc(=O)[nH]c(=O)[nH]2)n1-c1cc(C)ccc1C (centres undefined),>57,14.2%,-5.3%,2µM*
O=C(Nc1ccc(S(=O)(=O)N2CCCCCC2)cc1)c1ccc(Br)o1,>57,8.4%,1.58µM*,-11.4%
N=C(N)SCCc1ccc(OCc2ccc([N+](=O)[O-])cc2)cc1,>57,-6.9%,-19.4%,15.8µM*
CC(CCc1nc2ccccc2s1)(c1ccc(O)cc1)c1ccc(O)cc1,>57,0.1%[5.75 µM],-11.5%[8 µM],2.5%[5.75 µM]
COc1ccc(Cc2nc(-c3cccs3)no2)cc1OC,>57,5.6%,-15.4%,3.98µM*[single pt active]
CC1=C(C(=O)OC(C)C)C(c2ccncc2)n2ncnc2N1 (centres undefined),>57,-3.2%,?,-0.9%
CCOC(=O)C1Cn2c(nc3c(c2=O)C(C)(C)Cc2ccccc2-3)S1 (centres undefined),/,10.4%,10µM*,85.2%
Cc1c(NC(=O)c2ccc(N3C(=O)C4C5C=CC(C5)C4C3=O)cc2)c(=O)n(-c2ccccc2)n1C (centres undefined),>57,-3.3%,?,-0.2%
Cc1noc(NS(=O)(=O)c2ccc(NC(=O)CSc3ncccn3)cc2)c1C,6.8*,3.2%,3.5%,-8.1%
CN(C)c1ccc(-c2cc(Nc3ccc(F)cc3)ncn2)cc1,>57,7.7%,?,29.7%
CCOC(=O)C1CCCN(c2c(N3CCN(C4CCCCC4)CC3)c(=O)c2=O)C1 (centres undefined),>57,9.2%,-12.0%,59.1%
O=C(c1ccccc1)c1cn(CC(=O)N2CCCC2)c2ccccc12,>57,15.9%,9.8%,3.98µM*[single pt active]
O=C1CC(c2ccc(S(=O)(=O)NCc3ccccc3)cc2)CN1 (centres undefined),>57,14.2%,-7.5%,3.98µM*[single pt active]
CN(C)c1ccc(C(=O)OCC(=O)c2cccs2)cc1,>57,10.5%,-13.6%,-1.5%
CC(C)CNC(=O)c1noc2c1CCCC2,>57,4.2%,-7.6%,3.98µM*[single pt active]
Brc1ccccc1CN1CCC(N2CCCCC2)CC1,/,6.1%,10µM*,-19.9%
Cc1nccn1C[C@@H]1CCc2c(c3ccccc3n2C)C1=O,>57,-0.4%[12.8 µM],-8.4%[3.58 µM],5.5%[12.8 µM]
CCOC(=O)c1ccc(NC(=O)Nc2ccc(S(N)(=O)=O)cc2)cc1,>57,-4.3%,/,-20.2%
O=C(NCCN1C(=O)C2C3C=CC(C3)C2C1=O)Nc1ccccc1O (centres undefined),>57,14.5%,-6.1%,3.98µM*[single pt active]
CC1CCC(NC(=O)C2(C)CCC(=O)N2Cc2cccnc2)CC1 (centres undefined),>57,11.7%,-2.2%,3.98µM*[single pt active]
COc1ccccc1NC(=O)C1=C(C)Nc2ncnn2C1c1cccs1 (centres undefined),>57,-1.7%,?,9.5%
COc1ccc(NC(=O)CCCC2=NS(=O)(=O)c3ccccc3N2)cc1,>57,13.1%,5.0%,3.98µM*[single pt active]
CCNc1ncc2nc(-c3cccs3)c(=O)n(-c3ccc(OC)cc3)c2n1,>57,0.7%,?,5.4%
COc1ccccc1-c1cc(N)n(S(=O)(=O)c2ccc(F)c(C)c2)n1,>57,8.2%,?,20µM*[single pt active]
